Data published in PubChem BioAssay (NCI).
Compounds without any hit were thinned out: in the full panel of roughly 79,000, 15% have a hit. Activity calls are given as the source filed them. No stated cut-off is given here; in the data, active means growth inhibition above about 70%; inactive means the rest.

Experiments:
[1] = NCI Yeast Anticancer Drug Screen. Data for the rad14 strain (AID 159);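 further: 0% = growth of vehicle-treated control cultures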; conditions: S. cerevisiae rad14 strain growth inhibition, hits give high values
Method in brief: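 Here, inhibition of yeast growth was measured after compound exposure, using a strain with a genetic defect in DNA damage repair and vehicle-treated cultures as the reference.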

[2] = NCI Yeast Anticancer Drug Screen. Data for the sgs1 mgt1 strain (AID 161);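 further: 0% = growth of cultures given vehicle only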; conditions: S. cerevisiae sgs1 mgt1 strain, hits give high values
Method in brief: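 Percent growth inhibition was derived by comparing compound-exposed mutant yeast with vehicle-exposed cultures. The strain carries alterations in DNA damage repair.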

[3] = NCI Yeast Anticancer Drug Screen. Data for the cln2 rad14 strain (AID 165);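 further: 0% = growth equal to vehicle treated cultures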; conditions: S. cerevisiae cln2 rad14 strain, hits give high values
Method in brief: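 Yeast carrying cln2 and rad14 alterations (cell cycle control and DNA damage repair) were exposed to compounds. Growth inhibition was measured against vehicle-treated controls.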

[4] = NCI Yeast Anticancer Drug Screen. Data for the bub3 strain (AID 167); conditions: S. cerevisiae bub3 mutant strain, hits give high values
Method in brief: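 Whole-cell yeast assay. The mutant strain was incubated with compounds, and growth inhibition was determined by comparison with vehicle-treated cells.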

[5] = NCI Yeast Anticancer Drug Screen. Data for the wt2 strain (AID 169);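 further: 0% = growth of vehicle-treated yeast cultures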; conditions: S. cerevisiae wt2 strain growth inhibition, hits give high values
Method in brief: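 Yeast cells were exposed to test compounds, and growth inhibition was measured relative to vehicle-treated controls.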

[6] = NCI Yeast Anticancer Drug Screen. Data for the mlh1 strain (AID 171);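 further: 0% = growth of vehicle-treated control cultures of the same strain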; conditions: S. cerevisiae mlh1 strain growth inhibition, hits give high values
Method in brief: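 Yeast carrying a defined genetic alteration in DNA damage repair or cell cycle control were exposed to test compounds. Growth inhibition was measured relative to vehicle-treated controls.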

[7] = NCI Yeast Anticancer Drug Screen. Data for the sgs1 strain (AID 173);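 further: 0% = growth of vehicle-only control cultures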; conditions: S. cerevisiae sgs1 mutant, hits give high values
Method in brief: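 Yeast mutant strains carrying defined defects in DNA damage repair or cell cycle control were exposed to test compounds. Growth inhibition was scored against vehicle-treated controls.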

[8] = NCI Yeast Anticancer Drug Screen. Data for the mlh1 rad18 strain (AID 175); conditions: S. cerevisiae mlh1 rad18 strain growth inhibition, hits give high values
Method in brief: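 Growth inhibition of the yeast strain was measured after compound exposure and expressed relative to vehicle-treated controls. The strain carries defined defects in DNA damage repair.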

[9] = NCI Yeast Anticancer Drug Screen. Data for the rad18 strain (AID 177); conditions: S. cerevisiae rad18 mutant growth inhibition, hits give high values
Method in brief: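 Yeast carrying a defined DNA damage repair alteration were exposed to compounds. Growth inhibition was expressed relative to vehicle-treated controls.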

[10] = NCI Yeast Anticancer Drug Screen. Data for the rad52 strain (AID 147);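 further: 0% = growth of vehicle-treated control cultures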; conditions: S. cerevisiae rad52 mutant growth inhibition, hits give high values
Method in brief: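 Yeast strain carrying a DNA damage repair alteration was exposed to test compounds. Growth inhibition was measured relative to vehicle-treated controls.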

[11] = NCI Yeast Anticancer Drug Screen. Data for the wt1 strain (AID 149);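 further: 0% = growth of vehicle-treated wt1 cultures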; conditions: S. cerevisiae wt1 strain (SPY 50644) growth inhibition, hits give high values
Method in brief: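 Measured: growth of wt1 yeast under compound versus vehicle treatment, reported as inhibition.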

[12] = NCI Yeast Anticancer Drug Screen. Data for the rad50EPP+ strain (AID 151);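 further: 0% = growth of vehicle-treated control cultures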; conditions: S. cerevisiae rad50 mutant strain, hits give high values
Method in brief: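 Yeast strain carrying rad50 alteration (rad50EPP+) exposed to compounds; growth inhibition measured relative to vehicle-treated controls.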

[13] = NCI Yeast Anticancer Drug Screen. Data for the rad50 strain (AID 155);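 further: 0% = growth of vehicle-only cultures of the same strain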; conditions: S. cerevisiae rad50 strain growth inhibition, hits give high values
Method in brief: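 Growth of the mutant yeast was measured after compound exposure and referenced to vehicle-treated cultures.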

[14] = NCI Yeast Anticancer Drug Screen. Data for the mec2-1 strain (AID 157); conditions: S. cerevisiae mec2-1 strain, hits give high values
Method in brief: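 mec2-1 yeast strain, carrying an alteration in DNA damage repair or cell cycle control, was exposed to compounds; growth inhibition was measured relative to vehicle-treated controls.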

[15] = NCI Yeast Anticancer Drug Screen. Data for the CLN2oe strain (AID 163);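 further: 0% = growth of vehicle-only control cultures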; conditions: S. cerevisiae CLN2oe strain, hits give high values
Method in brief: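 Yeast cells carrying a defined cell-cycle control alteration were exposed to test compounds. Growth inhibition was scored against vehicle-treated control cultures.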

[16] = NCI Yeast Anticancer Drug Screen. Data for the mgt1 strain (AID 153); conditions: S. cerevisiae mgt1 mutant growth inhibition, hits give high values
Method in brief: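 Yeast mgt1 strain (DNA repair/cell-cycle alteration panel) exposed to compounds; growth inhibition measured relative to vehicle-treated controls.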

[17] = at 5.0 µM (retest, dose inferred, filed as 0.5)
[18] = at 50.0 µM (retest, dose inferred, filed as 5.0)

Measured: growth inhibition

Cc1cc(N=Nc2ccc(S(=O)(=O)[O-])cc2)cc(C(=O)[O-])c1[O-].NC1CCCCC1N.[Na+].[Pt+4]
active: [1]; at 11.0 µM 98% | [1]; at 33.0 µM 98% | [1]; at 100.0 µM 98% | [2]; [18] 99% | [2]; at 50.0 µM 92% | [3]; [18] 97% | [3]; at 50.0 µM 92% | [4]; at 11.0 µM 99% | [4]; at 33.0 µM 98% | [4]; [18] 98% | [4]; at 50.0 µM 90.2% | [4]; at 100.0 µM 98% | [5]; at 3.7 µM 93% | [5]; at 11.0 µM 98% | [5]; at 33.0 µM 98% | [5]; at 100.0 µM 97% | [6]; at 11.0 µM 99% | [6]; at 33.0 µM 99% | [6]; at 100.0 µM 98% | [7]; at 11.0 µM 99% | [7]; at 33.0 µM 99% | [7]; at 100.0 µM 99% | [8]; [18] 98% | [8]; at 50.0 µM 85.8% | [9]; at 11.0 µM 97% | [9]; at 33.0 µM 98% | [9]; at 100.0 µM 98%
inactive: [2]; [17] 68% | [3]; [17] 49% | [4]; at 1.2 µM -21% | [4]; at 3.7 µM 40% | [4]; [17] 50% | [5]; at 1.2 µM -2% | [6]; at 1.2 µM 7% | [6]; at 3.7 µM 66% | [7]; at 1.2 µM 21% | [7]; at 3.7 µM 63% | [8]; [17] 33% | [9]; at 1.2 µM -26% | [9]; at 3.7 µM 42%

CSC(=S)Nc1cc(C)ccn1
inactive: [10]; at 1.2 µM -5% | [10]; at 3.7 µM 6% | [10]; at 11.0 µM 37% | [10]; at 33.0 µM 38% | [11]; at 1.2 µM -9% | [11]; at 3.7 µM -3% | [11]; at 11.0 µM 17% | [11]; at 33.0 µM 32% | [12]; at 1.2 µM -7% | [12]; at 3.7 µM -15% | [12]; at 11.0 µM 29% | [13]; at 1.2 µM 12% | [13]; at 3.7 µM 15% | [13]; [17] 60% | [13]; at 11.0 µM 64% | [14]; at 1.2 µM -19% | [14]; at 3.7 µM -25% | [14]; [17] 52% | [14]; at 11.0 µM 39% | [14]; at 33.0 µM 50% | [1]; at 1.2 µM -26% | [1]; at 3.7 µM -12% | [1]; at 11.0 µM 42% | [1]; at 33.0 µM 24% | [2]; [17] -11% | [15]; at 1.2 µM 20% | [15]; at 3.7 µM 3% | [15]; at 11.0 µM 31% | [15]; at 33.0 µM 26% | [3]; [17] 39% | [4]; at 1.2 µM -8% | [4]; at 3.7 µM 50% | [4]; [17] 8% | [4]; at 11.0 µM 41% | [4]; at 33.0 µM 30% | [5]; at 1.2 µM -7% | [5]; at 3.7 µM -13% | [5]; at 11.0 µM 23% | [5]; at 33.0 µM 23% | [6]; at 1.2 µM 0% | [6]; at 3.7 µM -4% | [6]; at 11.0 µM 54% | [6]; at 33.0 µM 51% | [7]; at 1.2 µM -11% | [7]; at 3.7 µM -3% | [7]; at 11.0 µM 46% | [7]; at 33.0 µM 52% | [8]; [17] 50% | [9]; at 1.2 µM -23% | [9]; at 3.7 µM -29% | [9]; at 11.0 µM 15% | [9]; at 33.0 µM 39%
active: [10]; at 100.0 µM 82% | [11]; at 100.0 µM 79% | [12]; at 33.0 µM 89% | [12]; at 100.0 µM 91% | [13]; at 33.0 µM 84% | [13]; [18] 99% | [13]; at 50.0 µM 84.8% | [13]; at 100.0 µM 92% | [14]; [18] 99% | [14]; at 50.0 µM 70.3% | [14]; at 100.0 µM 84% | [1]; at 100.0 µM 75% | [2]; [18] 90% | [2]; at 50.0 µM 81.2% | [15]; at 100.0 µM 74% | [3]; [18] 86% | [3]; at 50.0 µM 83% | [4]; [18] 94% | [4]; at 50.0 µM 86% | [4]; at 100.0 µM 83% | [5]; at 100.0 µM 70% | [6]; at 100.0 µM 85% | [7]; at 100.0 µM 93% | [8]; [18] 99% | [8]; at 50.0 µM 83.8% | [9]; at 100.0 µM 75%

O=C(COC(=O)c1cc(O)c(O)c(O)c1)c1ccc(-c2ccccc2)cc1
inactive: [10]; at 1.2 µM -2% | [10]; at 3.7 µM 2% | [10]; at 11.0 µM 8% | [10]; at 33.0 µM 38% | [11]; at 1.2 µM -3% | [11]; at 3.7 µM -3% | [11]; at 11.0 µM -2% | [11]; at 33.0 µM 10% | [12]; at 1.2 µM 6% | [12]; at 3.7 µM 21% | [12]; at 11.0 µM 47% | [16]; at 1.2 µM -1% | [16]; at 3.7 µM -1% | [16]; at 11.0 µM 0% | [16]; at 33.0 µM 46% | [16]; at 100.0 µM 39% | [13]; at 1.2 µM -1% | [13]; at 3.7 µM 1% | [13]; [17] -16% | [13]; at 11.0 µM 11% | [13]; at 33.0 µM 42% | [13]; at 50.0 µM 45.9% | [14]; at 1.2 µM -3% | [14]; at 3.7 µM -3% | [14]; [17] 6% | [14]; at 11.0 µM 3% | [14]; at 33.0 µM 34% | [14]; at 50.0 µM 30.4% | [2]; [17] 7% | [2]; at 50.0 µM 60.9% | [15]; at 1.2 µM -6% | [15]; at 3.7 µM -9% | [15]; at 11.0 µM -11% | [15]; at 33.0 µM -1% | [3]; [17] -84% | [3]; [18] -12% | [3]; at 50.0 µM 0.6% | [4]; at 1.2 µM -4% | [4]; at 3.7 µM -3% | [4]; [17] 3% | [4]; at 11.0 µM -3% | [4]; at 33.0 µM 21% | [4]; at 50.0 µM 59.2% | [5]; at 1.2 µM -3% | [5]; at 3.7 µM -5% | [5]; at 11.0 µM -4% | [5]; at 33.0 µM 66% | [7]; at 1.2 µM -1% | [7]; at 3.7 µM 1% | [7]; at 11.0 µM 11% | [7]; at 33.0 µM 63% | [8]; [17] 19% | [8]; at 50.0 µM 40.2% | [9]; at 1.2 µM -1% | [9]; at 3.7 µM 2% | [9]; at 11.0 µM 12% | [9]; at 33.0 µM 58%
active: [10]; at 100.0 µM 96% | [11]; at 100.0 µM 97% | [12]; at 33.0 µM 91% | [12]; at 100.0 µM 96% | [13]; [18] 94% | [13]; at 100.0 µM 95% | [14]; [18] 95% | [14]; at 100.0 µM 97% | [2]; [18] 98% | [15]; at 100.0 µM 83% | [4]; [18] 97% | [4]; at 100.0 µM 97% | [5]; at 100.0 µM 95% | [7]; at 100.0 µM 97% | [8]; [18] 97% | [9]; at 100.0 µM 95%
